Laboratory results from the supplement of paper PMC3334620.
In all, about 33,000 sequences were measured (“E-score (-0.5 to 0.5)”: median about -0.043, highest 2% from about 0.37 on). What follows is part of a selection rich in the highest values, with near analogues and random picks from the rest.

These sequences were tested against T1, Upc2 (UniProt Q12151) (assay: PBM E-score (8-mer binding enrichment) (E-score (-0.5 to 0.5)); higher = stronger / more preferred TF binding). Settings: protein concentration: 200 nM; construct: GST-full length.
T1 sequence: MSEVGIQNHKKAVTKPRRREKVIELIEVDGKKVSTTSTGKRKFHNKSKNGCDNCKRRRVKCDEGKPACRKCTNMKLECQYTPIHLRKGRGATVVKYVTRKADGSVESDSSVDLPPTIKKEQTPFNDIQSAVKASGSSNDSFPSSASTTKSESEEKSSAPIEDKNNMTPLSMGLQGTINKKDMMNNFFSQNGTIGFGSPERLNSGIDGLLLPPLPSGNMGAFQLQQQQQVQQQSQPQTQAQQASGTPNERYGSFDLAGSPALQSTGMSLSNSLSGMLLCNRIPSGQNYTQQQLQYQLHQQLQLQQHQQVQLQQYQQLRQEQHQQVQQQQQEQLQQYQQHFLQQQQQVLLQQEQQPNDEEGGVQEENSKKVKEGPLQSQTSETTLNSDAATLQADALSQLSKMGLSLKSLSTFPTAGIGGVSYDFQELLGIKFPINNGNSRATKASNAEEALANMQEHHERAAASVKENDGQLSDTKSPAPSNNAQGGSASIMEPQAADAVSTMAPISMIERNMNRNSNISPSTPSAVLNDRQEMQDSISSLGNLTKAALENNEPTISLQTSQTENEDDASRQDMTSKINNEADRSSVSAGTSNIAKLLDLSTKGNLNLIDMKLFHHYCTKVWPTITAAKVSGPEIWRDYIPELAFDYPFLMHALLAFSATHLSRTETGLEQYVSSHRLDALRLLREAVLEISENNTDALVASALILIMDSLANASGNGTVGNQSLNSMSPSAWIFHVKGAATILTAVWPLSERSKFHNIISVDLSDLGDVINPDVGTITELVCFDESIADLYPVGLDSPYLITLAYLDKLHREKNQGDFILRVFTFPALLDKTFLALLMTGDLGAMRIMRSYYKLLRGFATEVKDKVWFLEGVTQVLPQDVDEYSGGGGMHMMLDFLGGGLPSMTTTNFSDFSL
Method in brief: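 Using PURExpress in vitro transcription/translation, GST-tagged yeast transcription factors were made in full-length or DNA-binding-domain form. These were applied at about 100-200 nM to double-stranded universal all-10-mer Agilent arrays, and bound protein was detected with fluorescent anti-GST. Scans were normalised with masliner before the Universal PBM Analysis Suite assigned E-scores to ungapped eight-base words pooled with their reverse complements.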

Sequence | PBM E-score
TATCCATA | 0.2
CTCGTCGC | 0.0828
ATTTTTCG | 0.0906
CCTTTATC | -0.132
CTTTTGGA | -0.147
ACACAGCG | 0.104
CCATTTCA | -0.241
CCGATCTC | -0.136
GGCTCGTA | 0.472
CCGATACC | -0.00432
CACGTTTA | 0.363
GAAAACGA | 0.263
CCCGTTTA | 0.456
TGTAAACA | -0.0818
ATGCGTGC | 0.03
GAGGTTTA | 0.0651
ACACGGTC | -0.099
ATAAGTCC | -0.0003
ACTCGGAT | 0.252
CAGGAACC | -0.161
ATGTCTCA | -0.192
AAGCGTAT | 0.33

Sequence | PBM E-score
AAGAACGA | 0.408
CTGTACGC | 0.375
CGGGAACC | -0.12
GCACGCGA | -0.0589
AGTCCTCA | -0.296
TAAGAAGA | 0.11
GGGAGCAA | -0.11
GCGTATTA | 0.0994
TGCGTAAA | 0.294
TTACTGAA | 0.182
ATACGAGG | 0.487
ATGTCGTG | -0.0693
ACCCTCTC | -0.197
ACACGAAG | 0.211
GCTGTGAC | 0.111
CAGTGCTA | -0.0362
AAAGCATC | 0.0386
GAAGTGCA | -0.153
CCGTTAAA | 0.33
CCTGGCAA | -0.125
ATCGTAAT | 0.287
GACTGGAC | -0.215

Sequence | PBM E-score
ACACGATC | 0.123
GTGGACAC | -0.158
CGTACAAA | 0.421
CCGTTCCC | 0.385
ACGAGATG | 0.38
AGTTCGTA | 0.439
CGTTCGTA | 0.45
CAGGTACG | 0.396
ATTTTACG | 0.394
ATAGTTTC | -0.0466
ACGCAGTG | 0.0743
CGACTCTA | 0.0472
CGGATACA | 0.201
CCTTTAAG | -0.158
ATAACGAC | 0.159
GGTACAAC | -0.0773
GCTCCACC | -0.0776
AGCAGACC | -0.0454
GGTACACC | 0.0641
ATCCCGTA | 0.373
GGCTATAC | 0.299
ATTGTACC | 0.115

Sequence | PBM E-score
ATTACCAA | -0.131
CGGCGCTC | 0.16
CCGTTCGC | 0.201
GCCCCGCC | 0.112
TGCTAGCA | -0.0249
TAACGACA | 0.381
CACGACTG | 0.0762
CAACGGGC | 0.00552
GGATACGA | 0.463
AAGGACGT | 0.0675
ACTTAACG | 0.339
CGCGAGAA | 0.0746
TGCAACAA | -0.117
ATCGAATA | 0.211
ACGTATGA | 0.243
ACCTAAGA | 0.0242
ACTTCAGC | -0.178
AGCCAACA | -0.098
CATATAAG | 0.17
ATACGAAT | 0.459
GACGTACA | 0.305
AGGTATAA | 0.198

Sequence | PBM E-score
GACGTAGC | 0.0263
ACGTTTAA | 0.407
ACCGAACG | 0.269
ACGCTGGA | 0.0743
GAGCGATA | 0.218
CCAATCGG | -0.174
AACGAGAT | 0.417
CCTTCGCA | 0.0293
AGCCATAT | 0.0338
AATAAACT | -0.0754
CAATCTTA | 0.065
CTAAGCGA | 0.416
GGTATGAC | -0.204
ACGAGATA | 0.355
CCAATCCG | -0.0814
AGATCTCG | 0.235
AAAGGATC | -0.127
CAGAATTC | -0.03
AAGTTATT | 0.045
CCGTTTAG | 0.468
GCCTCGTA | 0.473
AGCAGCAC | -0.113
